Inconclusive results are not listed. The source made the active and inactive calls. Unless noted, calls follow the shape of the dose curve; as a rule, active = well fitted curve in the direction sought with a large enough effect in the repeat runs; inconclusive = weak or mixed curves; inactive = no such curve, though single readings can be large; an effect the other way counts as inactive or inconclusive.
How the values were obtained:
[1] = target: Thyrotropin receptor (Homo sapiens) (UniProt P16473); experiment: qHTS assay to identify small molecule antagonists of the thyroid stimulating hormone receptor (TSHR) signaling pathway (AID 1259385; calls by dose curve; also: nearly all actives have a fitted effect of over 20% in size); conditions: TSHR-HEK293 cAMP HTRF, TSH-stimulated antagonist mode; series mostly up to 92.4 µM
Sequence of Thyrotropin receptor (Homo sapiens) (P16473 whole entry, looked up): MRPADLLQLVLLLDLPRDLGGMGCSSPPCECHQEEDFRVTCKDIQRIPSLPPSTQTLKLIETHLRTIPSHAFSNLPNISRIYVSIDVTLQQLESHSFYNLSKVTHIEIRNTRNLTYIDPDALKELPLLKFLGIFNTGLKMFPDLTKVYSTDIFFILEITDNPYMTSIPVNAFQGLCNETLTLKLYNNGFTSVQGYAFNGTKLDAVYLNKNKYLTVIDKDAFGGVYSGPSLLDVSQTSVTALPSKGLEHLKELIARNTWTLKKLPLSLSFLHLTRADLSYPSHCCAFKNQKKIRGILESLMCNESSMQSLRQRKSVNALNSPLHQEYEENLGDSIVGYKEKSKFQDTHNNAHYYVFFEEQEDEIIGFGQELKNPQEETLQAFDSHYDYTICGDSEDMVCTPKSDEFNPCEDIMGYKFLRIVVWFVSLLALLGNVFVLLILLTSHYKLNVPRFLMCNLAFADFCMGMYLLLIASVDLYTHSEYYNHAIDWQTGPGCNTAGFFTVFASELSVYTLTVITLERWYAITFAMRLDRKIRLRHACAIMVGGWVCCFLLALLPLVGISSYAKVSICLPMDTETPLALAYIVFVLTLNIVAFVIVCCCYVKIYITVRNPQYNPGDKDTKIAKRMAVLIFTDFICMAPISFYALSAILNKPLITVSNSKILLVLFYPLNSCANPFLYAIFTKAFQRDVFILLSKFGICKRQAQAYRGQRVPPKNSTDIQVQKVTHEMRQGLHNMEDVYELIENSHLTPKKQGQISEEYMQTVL
Method in brief: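 Antagonist mode: compound-treated TSHR-expressing HEK293 cells were stimulated with 1.5 ng/mL TSH (final) in presence of Ro20-1724 for 30 min at RT. HTRF cAMP detection after 1 h; each compound tested at 15 concentrations, triplicate.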

[2] = qHTS assay to identify small molecule agonists of the estrogen receptor alpha (ER-alpha) signaling pathway in the presence of an antagonist - cell viability counter screen (AID 1259386); conditions: VM7Luc4E2 viability, CellTiter-Fluor fluorescence, 22 h; series mostly up to 92.4 µM;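 also: cells exposed to compounds for 22 h at 37 °C before the viability read; nearly all actives have a fitted effect of over 30% in size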
Method in brief: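 The test measures whether compounds kill ER-alpha reporter cells (VM7Luc4E2) under antagonist co-treatment (ICI-182,780, 10.0nM). Fluorescence from CellTiter-Fluor is read after a 22hr exposure.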

[3] = target: Progesterone receptor (Homo sapiens) (UniProt P06401); experiment: qHTS assay to identify small molecule agonists of the progesterone receptor (PR) signaling pathway (AID 1346784; calls by dose curve; also: nearly all actives have a fitted effect of over 30% in size); conditions: PR-UAS-bla HEK293T, beta-lactamase FRET ratio, 16 h; series mostly up to 92.4 µM
Sequence of Progesterone receptor (Homo sapiens) (P06401 whole entry, looked up): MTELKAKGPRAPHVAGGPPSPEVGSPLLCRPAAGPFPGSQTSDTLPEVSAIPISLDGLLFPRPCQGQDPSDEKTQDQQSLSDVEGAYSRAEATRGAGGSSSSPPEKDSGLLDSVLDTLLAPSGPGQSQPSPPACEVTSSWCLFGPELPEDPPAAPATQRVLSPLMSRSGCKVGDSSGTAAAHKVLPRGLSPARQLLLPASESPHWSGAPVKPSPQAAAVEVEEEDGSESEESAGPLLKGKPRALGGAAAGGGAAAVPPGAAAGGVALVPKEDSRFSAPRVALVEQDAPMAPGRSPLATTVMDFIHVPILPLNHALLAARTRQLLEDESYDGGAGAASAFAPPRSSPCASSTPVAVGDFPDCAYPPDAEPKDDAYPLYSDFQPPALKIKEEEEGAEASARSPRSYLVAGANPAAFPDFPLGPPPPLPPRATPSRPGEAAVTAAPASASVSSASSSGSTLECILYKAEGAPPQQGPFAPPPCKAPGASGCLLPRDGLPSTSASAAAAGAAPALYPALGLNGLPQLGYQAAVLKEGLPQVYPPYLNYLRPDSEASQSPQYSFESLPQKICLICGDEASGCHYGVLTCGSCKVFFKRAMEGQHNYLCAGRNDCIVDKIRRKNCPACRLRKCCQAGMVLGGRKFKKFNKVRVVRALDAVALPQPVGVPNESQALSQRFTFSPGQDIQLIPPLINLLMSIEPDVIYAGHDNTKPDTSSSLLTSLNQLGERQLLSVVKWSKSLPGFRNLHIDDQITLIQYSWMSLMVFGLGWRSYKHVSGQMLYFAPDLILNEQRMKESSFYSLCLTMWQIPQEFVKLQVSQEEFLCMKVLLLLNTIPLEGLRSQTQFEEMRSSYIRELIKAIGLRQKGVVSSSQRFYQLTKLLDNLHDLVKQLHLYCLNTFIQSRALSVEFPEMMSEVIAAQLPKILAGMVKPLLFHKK
Method in brief: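 HEK 293T PR-UAS-bla reporter cells, 2% charcoal-stripped FBS; 6 hr settle at 37C/5% CO2, compound (DMSO) 16 hr, LiveBLAzer B/G FRET substrate 2 hr RT, fluorescence intensity read.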

[4] = target: Progesterone receptor (Homo sapiens) (UniProt P06401); experiment: qHTS assay to identify small molecule antagonists of the progesterone receptor (PR) signaling pathway (AID 1346795; active = well fitted inhibition curve with a large enough effect in the signal ratio in the repeat runs, not every such curve was filed as active; the % refers to the signal ratio); conditions: PR-UAS-bla HEK293T, beta-lactamase FRET ratio, 16 h; series mostly up to 92.4 µM
Method in brief: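 Beta-lactamase reporter, HEK293T PR-UAS-bla line; 2% charcoal-stripped FBS; 6 hr pre-incubation, 37C/5% CO2. Compound + R5020 1 nM final, 16 hr. LiveBLAzer B/G FRET substrate, 2 hr RT; fluorescence intensity read.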

[5] = qHTS assay to identify small molecule antagonists of the progesterone receptor (PR) signaling pathway - cell viability counter screen (AID 1346798); conditions: PR-UAS-bla HEK293T viability, CellTiter-Glo luminescence, 16 h; series mostly up to 92.4 µM; also: nearly all actives have a fitted effect of over 50% in size
Method in brief: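 Luminescence readout (CellTiter-Glo, 30 min, RT) of viability in PR-UAS-bla HEK293T cells exposed to compound and R5020 agonist for 16 hr at 37C, 5% CO2; run in the same wells as the beta-lactamase reporter read.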

[6] = qHTS assay to identify small molecule agonists of the progesterone receptor (PR) signaling pathway - cell viability counter screen (AID 1346799; calls by dose curve; also: nearly all actives have a fitted effect of over 45% in size); conditions: PR-UAS-bla HEK293T viability, CellTiter-Glo luminescence, 16 h; series mostly up to 92.4 µM
Method in brief: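 HEK293T PR-UAS-bla, 3,000 cells/well, 2% charcoal-stripped FBS; 6 h settle, compound 16 h at 37C/5% CO2; LiveBLAzer 2 h RT, then CellTiter-Glo 30 min RT, luminescence read.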

[7] = qHTS assay to identify small molecule antagonists of the TGF-beta/Smad signaling pathway - cell viability counter screen (AID 1346824); conditions: SBE-bla HEK293T viability, CellTiter-Glo luminescence; series mostly up to 76.8 µM; also: nearly all actives have a fitted effect of over 50% in size
Method in brief: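 Cytotoxicity counter-screen run in the same wells as the beta-lactamase Smad reporter read: CellTiter-Glo luminescence after 30 min at room temperature. HEK 293T SBE-bla cells had 5 hr compound exposure at 37 C with TGF-beta1 (0.25 ng/mL stock).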

[8] = qHTS assay to identify small molecule agonists of the TGF-beta/Smad signaling pathway - cell viability counter screen (AID 1346829); conditions: SBE-bla HEK293T viability, CellTiter-Glo luminescence, 5 h; series mostly up to 76.8 µM; also: top concentration of the series differs between compounds; nearly all actives have a fitted effect of over 45% in size
Method in brief: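 Compound-treated SBE-bla HEK 293T cells (5 hr, 37 C) were assessed for viability with CellTiter-Glo in parallel with the reporter read.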

[9] = qHTS assay to identify small molecule agonists of the TGF-beta/Smad signaling pathway (AID 1346859; active = well fitted activation curve with a large enough effect in the signal ratio in the repeat runs, not every such curve was filed as active; the % refers to the signal ratio); conditions: SBE-bla HEK293T, TGF-beta/Smad beta-lactamase reporter, 5 h; series mostly up to 76.8 µM
Method in brief: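 Read-out: fluorescence at 460 and 530 nm (405 nm excitation) after a 2 hr room-temperature incubation with beta-lactamase FRET substrate. SBE-bla HEK 293T cells had been treated with test compounds for 5 hr at 37 C.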

[10] = target: Thyrotropin-releasing hormone receptor (Homo sapiens) (UniProt P34981); experiment: qHTS assay to identify small molecule antagonists of the thyrotropin-releasing hormone receptor (TRHR) signaling pathway (AID 1346877; active = well fitted inhibition curve with a large enough effect in the repeat runs, not every such curve was filed as active); conditions: TRHR-HEK293, TRH-induced calcium fluorescence, antagonist mode; series mostly up to 51.3 µM
Sequence of Thyrotropin-releasing hormone receptor (Homo sapiens) (P34981 whole entry, looked up): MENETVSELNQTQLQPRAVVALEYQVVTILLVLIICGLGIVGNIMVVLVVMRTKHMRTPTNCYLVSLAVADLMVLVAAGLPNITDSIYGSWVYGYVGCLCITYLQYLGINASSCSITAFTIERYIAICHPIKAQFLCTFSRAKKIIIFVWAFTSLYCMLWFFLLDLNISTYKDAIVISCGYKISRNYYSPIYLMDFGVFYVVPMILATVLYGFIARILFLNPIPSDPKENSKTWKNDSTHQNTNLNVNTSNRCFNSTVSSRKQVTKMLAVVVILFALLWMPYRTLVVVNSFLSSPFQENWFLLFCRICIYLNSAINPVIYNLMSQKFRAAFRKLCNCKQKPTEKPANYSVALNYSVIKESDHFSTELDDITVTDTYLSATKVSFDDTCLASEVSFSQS
Method in brief: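 Overnight-plated (18 h, 37 °C) HEK293 cells expressing TRHR were dye-loaded 2 h, treated with compound, then stimulated with TRH at 1 nM final. Fluorescence intensity was captured every second for 3 min.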

[11] = target: Thyrotropin-releasing hormone receptor (Homo sapiens) (UniProt P34981); experiment: qHTS assay to identify small molecule agonists of the thyrotropin-releasing hormone receptor (TRHR) signaling pathway (AID 1346891; calls by dose curve;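 also: HEK293 cells expressing TRHR with calcium dye readout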); conditions: TRHR-HEK293 calcium fluorescence, agonist mode; series mostly up to 57.6 µM
Method in brief: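 HEK293/TRHR cells, 1500 per well, 18 h 37 °C; Ca dye 2 h 37 °C; pin-tool compound addition (agonist mode); kinetic fluorescence 3 min, 1 s reads; 15 concentrations, triplicate.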

[12] = Human pregnane X receptor (PXR) small molecule agonists, qHTS cell viability counter screen (AID 1346977); conditions: PXR-Luc HepG2 viability, CellTiter-Fluor, 24 h; series mostly up to 92.4 µM; also: nearly all actives have a fitted effect of over 50% in size
Method in brief: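 Fluorescence read-out (CellTiter-Fluor) of viability in PXR-Luc HepG2 cells, multiplexed with the luciferase agonist read. Compounds in DMSO added after 5hr plating; 24hr total exposure at 37C, 5% CO2.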

[13] = Caspase-3/7 induction in HepG2 cells by small molecules, qHTS assay (AID 1346978); conditions: HepG2 caspase-3/7 activation, Caspase-Glo luminescence, 17 h; series mostly up to 92.4 µM; also: nearly all actives have a fitted effect of over 15% in size
Method in brief: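 Caspase-3/7 induction was measured by Caspase-Glo 3/7 luminescence (30 min, room temperature) after a 17 hr compound exposure of wild-type HepG2 cells seeded at 2,000 per well and pre-incubated 5 hr.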

[14] = Caspase-3/7 induction in CHO-K1 cells by small molecules, qHTS assay (AID 1346980); conditions: CHO-K1 caspase-3/7 induction, Caspase-Glo luminescence, 17 h; series mostly up to 92.4 µM; also: nearly all actives have a fitted effect of over 15% in size
Method in brief: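 Luminescent Caspase-Glo 3/7 read (30min, room temperature) quantified apoptosis induction. Cells were wild-type CHO-K1, treated with compound for 17hr at 37 C and 5% CO2.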

[15] = target: Nuclear receptor subfamily 1 group I member 2 (Homo sapiens) (UniProt O75469); experiment: Human pregnane X receptor (PXR) small molecule agonists, qHTS assay (AID 1346982); conditions: PXR-Luc HepG2, CYP3A4 luciferase reporter, 24 h; series mostly up to 92.4 µM; also: nearly all actives have a fitted effect of over 35% in size
Sequence of Nuclear receptor subfamily 1 group I member 2 (Homo sapiens) (O75469 whole entry, looked up): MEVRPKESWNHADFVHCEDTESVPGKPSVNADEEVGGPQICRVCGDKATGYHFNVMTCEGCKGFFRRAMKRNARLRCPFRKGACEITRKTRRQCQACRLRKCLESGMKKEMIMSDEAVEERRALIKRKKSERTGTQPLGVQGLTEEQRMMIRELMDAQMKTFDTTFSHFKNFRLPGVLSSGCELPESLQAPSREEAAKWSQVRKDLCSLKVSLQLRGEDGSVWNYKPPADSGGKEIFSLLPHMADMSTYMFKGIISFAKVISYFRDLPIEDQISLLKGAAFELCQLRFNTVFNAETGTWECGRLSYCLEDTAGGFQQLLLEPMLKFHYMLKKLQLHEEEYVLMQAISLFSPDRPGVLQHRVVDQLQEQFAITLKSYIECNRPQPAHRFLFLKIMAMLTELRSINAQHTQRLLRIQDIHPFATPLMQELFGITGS
Method in brief: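 Stable HepG2 line reporting PXR-mediated CYP3A4 expression via luciferase. Treatment: 24 hr with compounds in DMSO at 37 C. Detection: ONE-Glo luminescence.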

[16] = Caspase-3/7 induction in HepG2 cells by small molecules, qHTS cell viability counter screen (AID 1346981); conditions: CellTiter-Fluor fluorescence, 17 h; series mostly up to 92.4 µM; also: nearly all actives have a fitted effect of over 30% in size
Method in brief: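 Treatment of HepG2 cells with DMSO-delivered compounds ran 16 hr at 37 C following a 5-hr pre-incubation of 2,000 cells/well. CellTiter-Fluor fluorescence, read after 1 hr, served as the viability measure in a qHTS format.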

[17] = Caspase-3/7 induction in CHO-K1 cells by small molecules, qHTS cell viability counter screen (AID 1346979); conditions: CellTiter-Fluor fluorescence, 17 h; series mostly up to 92.4 µM; also: nearly all actives have a fitted effect of over 35% in size
Method in brief: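 CHO-K1 wt, 1,500 cells/well; 5hr pre-incubation 37C/5% CO2; compound pin transfer (DMSO); 16hr exposure; CellTiter-Fluor added, 1hr, fluorescence read.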
% is scaled to controls: 0 for no effect and ±100 for the full control effect.

CS(=O)(=O)c1ccc([C@@H](C[C@H]2CCC(=O)C2)C(=O)Nc2cnccn2)cc1Cl
inactive: Potency [1] | Potency [2] | Potency [3] | Potency [4] | Potency [5] | Potency [6] | outcome [7] | Potency [8] | Potency [9] | outcome [10] | outcome [11] | Potency [12] | Potency [13] | outcome [14] | Potency [15]

CCCCCCC(O)CCCCCCCCCCC(=O)OC (stereo not drawn)
inactive: Potency [1] | Potency [2] | Potency [3] | Potency [4] | Potency [5] | Potency [6] | outcome [7] | Potency [8] | Potency [9] | outcome [10] | outcome [11] | Potency [12] | Potency [13] | outcome [14] | Potency [16] | Potency [15]

CC1=CC[C@@H]2C[C@H]1C2(C)C
inactive: activity change, negative = inhibition [1] 8.95% [at 19 µM] | activity change, negative = cytotoxicity [2] 3.72% [at 19 µM] | activation [3] 3.56% [at 19 µM] | activity change, negative = inhibition [4] 6.78% [at 18.9 µM] | activity change, negative = cytotoxicity [5] 0.83% [at 18.9 µM] | activity change, negative = cytotoxicity [6] -14.1% [at 19 µM] | viability change, negative = cytotoxic [7] 2.23% [at 15.8 µM] | activity change, negative = cytotoxicity [8] 7.86% [at 15.8 µM] | activation [9] 0.129% [at 15.8 µM] | activity, negative = inhibition [10] 3.09% [at 10.5 µM] | activation [11] -0.516% [at 11.8 µM] | activity change, negative = cytotoxicity [12] 1.01% [at 19 µM] | caspase activation [13] -0.809% [at 19 µM] | activity change, negative = cytotoxicity [17] -0.814% [at 19 µM] | caspase-3/7 activation [14] 0.0875% [at 19 µM] | activity change, negative = cytotoxicity [16] -0.185% [at 19 µM]

CC(C)COC(=O)COc1cc(Cl)c(Cl)cc1Cl
inactive: Potency [1] | Potency [2] | Potency [3] | Potency [4] | Potency [5] | Potency [6] | outcome [7] | Potency [8] | Potency [9] | outcome [10] | outcome [11] | Potency [12] | Potency [13] | Potency [17] | outcome [14] | Potency [16]
